Assay outcomes from PubChem BioAssay.
FMDV antiviral = High Throughput Screening for Foot and Mouth Disease Virus Antivirals; hit rate 1.2% among 410,000; FMDV antiviral cell-based qHTS; Potency, µM (series often up to 57.9 µM), without a hit: at the highest dose activity change, negative = inhibition, actives largely listed as inhibitors; calls by dose curve; tested in HEK293T cells; also: read-out not given here; potency is read from the fitted curve at half-maximal effect; nearly all actives have a fitted effect of over 45% in size
HCMV inh = qHTS Assay for inhibitors of the human cytomegalovirus (HCMV); HFF cells, HCMV-luciferase reporter, 72 h; stronger effect = lower value; hit rate 4.5% among 410,000; AID 1259415, 2018; activity change, negative = inhibition, % at 57.5 µM; in the data active = activity change below about -60%; inconclusive = no clear call, values can overlap the other calls; inactive = above about -39%
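Screen run at 2 compound doses on HFFs infected with reporter HCMV, MOI 1 PFU/cell. Luciferase activity from cell lysates at 72 h post infection gave inhibition relative to buffer-only and Salinomycin wells.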
Marburg entry inh = qHTS for inhibitors of binding or entry into cells for Marburg Virus; Marburg virus pseudotyped entry inhibition, cell reporter; Potency, µM (top dose mostly 37.8 µM), without a hit: at the highest dose activity change, negative = inhibition, actives largely listed as inhibitors; hit rate 1.8% among 300,000; AID 540276, 2011; calls by dose curve; tested in HEK293 cells; also: potency is read from the fitted curve at half-maximal effect
LASV entry inh = qHTS for Inhibitors of binding or entry into cells for Lassa Virus; hit rate 1.2% among 300,000; Lassa virus pseudotype entry inhibition, cell reporter; AID 540256, 2011; Potency, µM (highest dose often 37.9 µM), for inactives: top-dose activity change, negative = inhibition, usual class: inhibitors; calls by dose curve; tested in HEK293 cells; also: potency is read from the fitted curve at half-maximal effect; nearly all actives have a fitted effect of over 50% in size
HCV inh = qHTS Assay for Inhibitors of Hepatitis C Virus (HCV); Huh7.5.1 HCVcc-Cre infection, luciferase reporter, 44 h; Potency, µM (top dose mostly 41.8 µM), inactives show at the highest dose activity change, negative = inhibition, hits mostly inhibitors; hit rate 3.4% among 340,000; active = well fitted inhibition curve with a large enough effect; inconclusive = small, poorly fitted or top-dose-only effect, or another doubt; inactive = no such curve, though single readings can be large or run the other way; also: potency is read from the fitted curve at half-maximal effect
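Cells (1,000/well) were plated 4 h before compound, then infected with HCVcc-Cre virus (~0.5 moi). After 44 h further culture, infection was read as luciferase luminescence following a 15 min substrate incubation at room temperature.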
Starred values were filed as active, the others as inactive; u = inconclusive; x = not tested or not shown; [ ] = remark or other dose. Hits are enriched below; roughly 7.9% of the tested compounds scored in any of these assays. % is scaled to controls: 0 for no effect and ±100 for the full control effect.

SMILES | FMDV antiviral | HCMV inh | Marburg entry inh | LASV entry inh | HCV inh
CNc1ccc2ncc(-c3ccccc3NC(C)=O)n2n1 | -9% | -2 | x | x | x
N#Cc1ccc(C(=O)N2CCC3CC2c2cc(-c4ccc(F)cc4)ccc23)cc1 (configuration not stated) | 0% | 10 | x | x | 35µM*
CCOc1cccc(NCc2cc3c(C(C)(C)C)nn(-c4ccccc4)c3[nH]c2=O)c1 | x | 6 | u | 3% | 13µM*
CC(=O)c1c(C)[nH]c(C(=O)CN2CCN(S(=O)(=O)c3ccccc3)CC2)c1C | u | 3 | x | x | 8%
COc1ccc(NC(=O)CSc2ncc3c(n2)-c2cc(Cl)ccc2N(Cc2ccccc2F)S3(=O)=O)cc1 | 5% | 8 | x | -11%[46.1 µM] | x
O=C1C(=O)N(CCN2CCOCC2)C(c2cccnc2)/C1=C(/O)c1ccc(Cl)cc1 (configuration not stated) | -2% | -32 | 0%[46.1 µM] | 0%[46.1 µM] | 12%
O=C(Nc1ccc2ccccc2c1)c1onc2c1CCCC2 | -49% | 9 | -25% | 5.6µM* | u
CN=c1scc(-c2cccs2)n1/N=C/c1ccccc1O | 4µM* | -98* | 0.28µM* | 1.3µM* | 13µM*
COc1cc(C2C(C(=O)Nc3ccc(C)cc3C)=C(C)Nc3nc(SCc4ccccc4)nn32)cc(OC)c1OC (configuration not stated) | -2% | -74* | 4%[46.1 µM] | -32%[46.1 µM] | x
CCC(=NCCOc1ccc(Cl)cc1)c1c(O)n(C)c(=O)n(C)c1=O | 25µM* | u | -24% | 2% | 14%
CC(C)c1ccc(/C=C2\SC(=S)N(CCC(=O)N3CCCCC3CCO)C2=O)cc1 (configuration not stated) | 11µM* | -100* | x | x | -17%
CCOC(=O)Cc1ccc(Nc2nc(NCc3ccccc3)nc3ccsc23)cc1 | 28µM* | 23 | x | x | x
c1ccc2c(c1)CC/C2=N/Nc1nc2ccccc2[nH]1 | -35% | -112* | u | u | u
Cc1ccc(C)c(N2CCN(CCCNC(=O)Cn3ncc4c5ccccc5n(C)c4c3=O)CC2)c1 | -12% | -60* | -9%[46.1 µM] | 1%[46.1 µM] | x
Cn1c(=O)c2c(SCC(=O)N3CCCc4ccccc43)nc(CC(C)(C)C)nc2n(C)c1=O | 22µM* | x | x | x | u
CCOC(=O)[C@]12Cc3cc(C)ccc3[C@H]1N(C1CCCCC1)C(=O)c1cc(OC)ccc12 | 3.5µM* | -104* | x | x | x
COc1ccc(OCc2cc(C(=O)NCC3CCCCO3)no2)c(Cl)c1 (configuration not stated) | 18% | 50 | x | x | -14%
Nc1ncnc(NCc2ccccc2)c1[N+](=O)[O-] | 9% | -70* | -12% | 5% | 12%
Cc1ccccc1Cn1nnc(-c2ccc(C(=O)O)cc2)n1 | -1% | -13 | u | 0% | 6%
O=C(OCc1nnc(-c2ccccc2)o1)C1CC(=O)N(CCc2ccccc2)C1 (configuration not stated) | 24% | -7 | x | x | -3%
CCOC(=O)c1c(C)[nH]c(C(=O)OCc2ccccc2F)c1C | 26% | 119 | u | 10µM* | u
CN1CCC(C(=O)Nc2n[nH]c3nc(-c4ccc(O)cc4)c(Br)cc23)CC1 | x | x | x | 20µM* | x
CCCN1C(=O)CC[C@@H](S(=O)(=O)c2ccccc2)[C@@H]1c1ccccc1 | x | -9 | x | x | x
O=c1ccc2c(o1)/C(=C/C=C(Cl)Cl)CCC2 | -27% | -7 | -6% | -3% | 16µM*
Nc1c(C(=O)Nc2cccc(Br)c2)sc2nc3c(cc12)N1CCC3CC1 | -24% | u | u | 7%[46.1 µM] | x
SMILES | FMDV antiviral | HCMV inh | Marburg entry inh | LASV entry inh | HCV inh
COc1ccc(C(=O)NC2CCN(CC(=O)Nc3cccc(OC)c3)CC2)cc1 | -11% | -3 | x | x | -7%
CN1CCN(c2cc(-c3ccc4ccccc4c3)nc3ccnn23)CC1 | -8% | -31 | x | x | x
CC(C)Cn1c(N)c(C(=O)COC(=O)[C@H](C)NC(=O)c2ccccc2Cl)c(=O)n(C)c1=O | -9% | -23 | -2% | -14%[46.1 µM] | 3%
C=CCCC(=O)N(C)CCO | -3% | 39 | x | x | 13%
CCN(CC)c1ccc2cc(C(C)=O)c(=O)oc2c1 | 50% | 45 | 11% | u | -22%
Cc1cccc(OCC(=O)N2CCN(C(=O)c3ccc([N+](=O)[O-])cc3)CC2)c1 | -16% | -61* | -15%[46.1 µM] | 6% | -7%
Cc1cc(C(=O)N2CCN(C(c3ccccc3)c3ccccc3)CC2)no1 | u | -18 | 11% | 1% | u
Cc1cccc(NC(=O)N2CCC(C(=O)c3ccc(F)cc3)CC2)c1 | 24% | -64* | -29%[46.1 µM] | 25% | u
O=C(NCC1CC1)c1ccc2sc([C@@H]3O[C@H](CO)[C@H](O)[C@H](O)[C@H]3O)nc2c1 | -18% | 14 | x | x | x
COc1ccc2c(c1)[C@@H](NC(=O)OCc1ccccc1)[C@H](C)[C@@H](C(C)C)N2 | x | -19 | x | x | x
CCOC(=O)C1(Cc2ccccc2)CCN(Cc2cn[nH]c2-c2ccccc2)CC1 | u | -78* | x | x | u
CCOc1ccccc1NC(=O)CSc1nnc(-c2cccnc2)o1 | -19% | -10 | 21%[46.1 µM] | 24% | 15%
N#Cc1cccc(NC(=O)CNc2cccc(S(=O)(=O)N3CCCC3)c2)c1 | 2% | -26 | u | u | 2.5µM*
Cc1noc(C)c1NC(=O)N(C)C[C@@H]1Oc2c(NC(=O)NC(C)C)cccc2C(=O)N([C@@H](C)CO)C[C@@H]1C | -15% | 14 | x | x | 15%
CCCCOc1ccc(S(=O)(=O)N2CCN(c3ccccc3OCC)CC2)cc1 | -17% | 17 | x | 1%[46.1 µM] | x
Cn1nnnc1SCCNCc1ccccc1OCc1ccccc1Cl | u | u | -30%[46.1 µM] | 1% | u
CCN(Cc1ccccc1OC)CC1CCCN(CCc2cccc(OC)c2)C1 (configuration not stated) | -16% | 42 | u | u | u
O=C1c2cccc3c(N4CCCCC4)ccc(c23)C(=O)N1c1ccccc1O | -22% | -96* | x | x | u
Cc1ccc(NC(=S)N(CCCN2CCOCC2)Cc2ccco2)cc1Cl | -2% | 16 | u | u | -10%
CC(=O)c1c(C)[nH]c(C(=O)OCCCCN2C(=O)c3ccccc3C2=O)c1C | 13µM* | x | 8.2µM* | u | 10µM*
O=C(NC(=S)N1CCCC1)c1cccc([N+](=O)[O-])c1 | 6% | 6 | x | x | 10%
Cc1c(C(=O)N2CCOc3ccccc3C2)sc2ncnc(NCCCN3CCOCC3)c12 | -10% | x | x | x | x
O=C(Nc1ccc(F)cc1)N1CCN(C(=O)c2nsc3ccccc23)CC1 | -17% | u | x | 2%[46.1 µM] | x
